Laboratory results reported in publication PMC7819943, “Rice protein-binding microarrays: a tool to detect cis-acting elements near promoter regions in rice”.
Whole data set: some 35,000 sequences, median “fluorescence intensity (a.u.)” near 10,000, cut for the highest 2% near 52,000. This is one part of a sample in which the highest values are shown more often than they occur.

molecular target: T1, OsWOX13 (Oryza sativa, UniProt Q5QMM3 1-267); experiment: protein-binding microarray (RPBM); PBS, 2% BSA, 51.3 ng/ul salmon testes DNA, 50 uM zinc acetate, 200 nM TF, 25 C, 1 h; high values mean tight binding; details: protein: recombinant; tags: N-terminal polyhistidine and DsRed monomer fusion (pET32a); label: CyDye5-dUTP incorporated in the synthesized complementary strand; 3' TTTTT single-stranded linker to array surface; dsDNA, one strand shown
T1 sequence: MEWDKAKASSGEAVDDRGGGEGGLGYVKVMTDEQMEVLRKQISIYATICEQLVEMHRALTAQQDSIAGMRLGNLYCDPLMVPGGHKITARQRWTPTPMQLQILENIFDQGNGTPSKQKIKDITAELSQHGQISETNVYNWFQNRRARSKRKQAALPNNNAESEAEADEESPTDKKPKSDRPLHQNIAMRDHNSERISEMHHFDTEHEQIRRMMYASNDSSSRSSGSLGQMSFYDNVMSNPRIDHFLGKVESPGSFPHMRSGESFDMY
How it was run: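 Transcription factors were each fused at the N-terminus to a polyhistidine tag plus DsRed and expressed in E. coli BL21-CodonPlus before Ni–NTA purification. Binding to a double-stranded custom Agilent array was carried out with 200 nM protein at 25 °C for 1 h in PBS, 2% BSA, salmon testes DNA and 50 µM zinc acetate. The binding signal is per-feature fluorescence intensity, in arbitrary units, on an Axon 4000B scanner.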

Sequence | binding signal
CGGATCCCATTCAATCATTCATTCATGTCGGATTGATGCCCGGAGTCACCTAGTGCAG | 11800 fluorescence intensity (a.u.)
TTACTTAATTACTATAGATAATTAGTTGATTAGTGTTACTCGGAGTCACCTAGTGCAG | 45000 fluorescence intensity (a.u.)
GAGCAGCAGCTTAATTGGATCATCGAATCTCGCACCGCCACGGAGTCACCTAGTGCAG | 4860 fluorescence intensity (a.u.)
TGCACGCTAATTTGCCTTGCTGCTGCTGCTACTAGGGCGGCGGAGTCACCTAGTGCAG | 4920 fluorescence intensity (a.u.)
GACTCTATCTAGAAATTAAATTTAATCAACACATGTAAGTCGGAGTCACCTAGTGCAG | 12800 fluorescence intensity (a.u.)
TTTAATTGGTTAAATGAACTATGTAATGTTATAATTATATCGGAGTCACCTAGTGCAG | 33200 fluorescence intensity (a.u.)
GTTGATGGGCAGCTTAATTACGGCCCGCCTGTTTAGCCAACGGAGTCACCTAGTGCAG | 17500 fluorescence intensity (a.u.)
TTCGGTTTTATTTTAATTGACATTTTGGACAATGATACGGCGGAGTCACCTAGTGCAG | 27900 fluorescence intensity (a.u.)
GGTTGCTGATTGTATCCTTTACTACTAGATCTTGACTGAGCGGAGTCACCTAGTGCAG | 16300 fluorescence intensity (a.u.)
CTTTAAACAGTTTGAGTGAATTTAGGGGTACATATTTCTGCGGAGTCACCTAGTGCAG | 6070 fluorescence intensity (a.u.)
ATCATAATGTGTATGCATGATTAGAGGGCGCAAATTTGTACGGAGTCACCTAGTGCAG | 14600 fluorescence intensity (a.u.)
CGATGATTGTTAGTATACACTATATGTATGGTGTTTATCCCGGAGTCACCTAGTGCAG | 40600 fluorescence intensity (a.u.)
ATATAATAATAGATAGATAGATAGATAGATAGATAGATAGCGGAGTCACCTAGTGCAG | 49300 fluorescence intensity (a.u.)
ATGTATTTAATTATAGATTTAATAAAATTAATCTAGTGTTCGGAGTCACCTAGTGCAG | 17500 fluorescence intensity (a.u.)
TAAAATTGCATGTGATCATTTTGTAAGCTAAACTTTTATTCGGAGTCACCTAGTGCAG | 11600 fluorescence intensity (a.u.)
TCATCGTGGTATTAATTATTTAATAATTATAAATATATTTCGGAGTCACCTAGTGCAG | 10200 fluorescence intensity (a.u.)
TGATCTGATTGAACAGTCAATCACAGATTCACAGTAGGACCGGAGTCACCTAGTGCAG | 62500 fluorescence intensity (a.u.)
TGAAAATGATGTCAATCAAACATGAGTGGGGCCTGCTTTGCGGAGTCACCTAGTGCAG | 38500 fluorescence intensity (a.u.)
AGCCTAATTAATCCATAATTAACATATGTTTACTGTAGCACGGAGTCACCTAGTGCAG | 53000 fluorescence intensity (a.u.)
ACTGCTAATTAACCCTCTATAAATGCATGCCTCTCACCACCGGAGTCACCTAGTGCAG | 30400 fluorescence intensity (a.u.)
GTCTAATTAGTCCATGATTAATTAGCCATAAGTTCTACAGCGGAGTCACCTAGTGCAG | 53100 fluorescence intensity (a.u.)

Sequence | binding signal
ATACTTGATTTAAAATGAAAACATAGACAAATGTATGGTACGGAGTCACCTAGTGCAG | 23800 fluorescence intensity (a.u.)
TGTTAGATTTAATGTAATTGATTTGATATTTTAGATATTGCGGAGTCACCTAGTGCAG | 49700 fluorescence intensity (a.u.)
ACAAATTAGCTATTATATTGGCTATAGATGATTTGGAGTACGGAGTCACCTAGTGCAG | 42300 fluorescence intensity (a.u.)
TTTGACAAATTTGACAACTCCTCTAGCTCCCACTGCTACTCGGAGTCACCTAGTGCAG | 38200 fluorescence intensity (a.u.)
AAGAAAACCTAATTGTTACTACCATTTACCAAACCTACCACGGAGTCACCTAGTGCAG | 3910 fluorescence intensity (a.u.)
GGTGTGTTTATAATTAATATACAGATTGTGTCACATTGTTCGGAGTCACCTAGTGCAG | 8600 fluorescence intensity (a.u.)
CAGATATAAATTGAGCGACTTCCAGAGTGATCAGCACTACCGGAGTCACCTAGTGCAG | 7440 fluorescence intensity (a.u.)
ATTAATCCACAATTATCAAAAGTTTACTGTAGCATCACATCGGAGTCACCTAGTGCAG | 5730 fluorescence intensity (a.u.)
TCGCTTTGATTGACACTAAGAACCTCGCTGCGCATCTCGTCGGAGTCACCTAGTGCAG | 58600 fluorescence intensity (a.u.)
TTAATTACTATCATTAGTGTTAAGTATATATTAACTAATGCGGAGTCACCTAGTGCAG | 25900 fluorescence intensity (a.u.)
ATTGATGGGTACATTGAGATGGAGCTGTTTGGACAAGTTGCGGAGTCACCTAGTGCAG | 7520 fluorescence intensity (a.u.)
GTATGATTGGTTATGTAAAGTTTGTTTCTTGTTCTAGAGGCGGAGTCACCTAGTGCAG | 58400 fluorescence intensity (a.u.)
CTTTAATTACCACCCGATCTCACCAACAAGCGGGGCAGCTCGGAGTCACCTAGTGCAG | 20400 fluorescence intensity (a.u.)
AGGCACTAAAATAATCTAATTGATTAACTAATCGGTCACCCGGAGTCACCTAGTGCAG | 25300 fluorescence intensity (a.u.)
GGGCTGTTTAGTTTTGGATTGATTGAGCAATGTAATATAACGGAGTCACCTAGTGCAG | 22200 fluorescence intensity (a.u.)
TGGGGTATCTAGTCAATCATACAATATTTTGTTTTGCTAACGGAGTCACCTAGTGCAG | 7400 fluorescence intensity (a.u.)
TCTGGGTGATTTGTTGCAAAAGAATATTTTAATTCACTGCCGGAGTCACCTAGTGCAG | 14000 fluorescence intensity (a.u.)
AAACAGTTTTCCCCAAAATTGATTGTAAATATACATATACCGGAGTCACCTAGTGCAG | 14900 fluorescence intensity (a.u.)
TTGACTATAATTGATTTGGATAGTTGGCTATAATAAACCTCGGAGTCACCTAGTGCAG | 54500 fluorescence intensity (a.u.)
GTTAATTAGATCATGATAAAGATTAATGTATAGATCGAGGCGGAGTCACCTAGTGCAG | 62000 fluorescence intensity (a.u.)
GTGATGATGAATTAATTGCTGAATGGCGAATGCAGTGCAGCGGAGTCACCTAGTGCAG | 58900 fluorescence intensity (a.u.)
